Compound activity as filed in PubChem BioAssay.
A selection: hits, their analogues and other compounds. The true share with any hit is near 11%.
HPGD block = inhibitors of human 15-hydroxyprostaglandin dehydrogenase (HPGD); P15428; Potency, µM, for inactives: top-dose activity change, negative = inhibition, usual class: inhibitors; purified HPGD, NADH fluorescence kinetic, PGE2 substrate; 150,000 tested, 4.3% active; AID 894; further: potency means the concentration at half of the fitted maximal effect
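NADH formation kinetics: reaction with 30 uM PGE2 and 1 mM NAD+ (final), 20 nM enzyme, Tris-HCl pH 8 with Tween 20, after 15 min compound preincubation at room temperature. Fluorescence change, last versus first of five reads.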
PNC inhibitor = perinucleolar compartment assembly inhibition; PC3M PTB-GFP, PNC prevalence imaging, 16 h; active compounds read low; activity change (PNC), negative = inhibition, % at 10 µM; 140,000 tested, 3.1% active; AID 2417;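 active means readout at or below -70, meaning at least 70% loss of cells showing the perinucleolar compartment, a nuclear body marking cancer cells; inconclusive means readout between -30 and a set limit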;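 further: plate controls were DMSO wells for no effect and camptothecin positive control wells for full effect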
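Read-out is percentage of cells bearing a perinucleolar compartment, from automated 20x imaging of fixed, Hoechst-stained PC3M PTB-GFP cells. Cells were seeded 4 h, then exposed 16 h to compound (23 nl of library stock) in duplicate plates.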
ALDH1A1 block = ALDH1A1 (human) enzyme inhibition. Potency, µM (highest dose often 75.3 µM), inactives show top-dose activity, negative = inhibition, usual class: inhibitors. 220,000 tested, 7.3% active. Purified ALDH1A1, NADH fluorescence, propionaldehyde substrate;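 further: potency means the concentration at half of the fitted maximal effect; plate controls were no enzyme wells and a reference inhibitor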
Target sequence (P00352 whole entry, looked up): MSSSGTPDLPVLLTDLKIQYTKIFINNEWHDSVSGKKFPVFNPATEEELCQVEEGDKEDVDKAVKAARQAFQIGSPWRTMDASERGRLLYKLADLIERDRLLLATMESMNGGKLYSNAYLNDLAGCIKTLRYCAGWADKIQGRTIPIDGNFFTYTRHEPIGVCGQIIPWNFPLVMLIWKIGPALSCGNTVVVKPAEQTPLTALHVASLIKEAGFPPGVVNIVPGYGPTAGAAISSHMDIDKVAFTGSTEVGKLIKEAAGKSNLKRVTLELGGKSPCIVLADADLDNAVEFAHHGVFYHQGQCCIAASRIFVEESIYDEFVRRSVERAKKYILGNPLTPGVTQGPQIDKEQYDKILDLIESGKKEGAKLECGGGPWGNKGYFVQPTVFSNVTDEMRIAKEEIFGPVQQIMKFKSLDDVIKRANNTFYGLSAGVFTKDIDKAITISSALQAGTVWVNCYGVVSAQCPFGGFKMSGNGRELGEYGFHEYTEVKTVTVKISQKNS
* = called active by the depositor; u = inconclusive; x = not tested or not shown; [ ] = remark or other dose. Unless noted, the call rests on the fitted dose curve; in most records, active means well fitted inhibition curve with a large enough effect (not every such curve was filed as active); inconclusive means small, poorly fitted or top-dose-only effect, or another doubt; inactive means no such curve, though single readings can be large or run the other way. Unless noted, on the % scale 0 is the no-effect control and ±100 the full control effect.

SMILES	HPGD block	PNC inhibitor	ALDH1A1 block
CCC(C)(C)NC(=O)C(c1ccc(F)cc1)N(Cc1cccs1)C(=O)c1cnccn1 (configuration not stated)	x	x	-7%
CC1(C)Cc2ccccc2-c2nnc(SCc3ccccc3)n21	-7%	-7	9%
COC1=C(c2ccccc2)C(=O)c2ccccc2C1=O	-7%	20	u
Cn1nc(C(=O)Nc2nnc(C3CC3)s2)c2ccccc2c1=O	x	x	13µM*
CCOCCCn1c(=S)[nH]c2cc(C(=O)NCCOC)ccc2c1=O	-25%	u	u
CCOc1ccc(Br)cc1S(=O)(=O)Nc1ccc(N2CCOCC2)cc1	1%	24	9%
O=C(Cn1c(C(=O)NCC2CCCO2)cc2sccc21)c1ccccc1 (configuration not stated)	-7%	21	-6%
CCC1=NN(C(=O)c2cccnc2)C(O)(C(F)(F)F)C1 (configuration not stated)	-2%	u	-4%
Cc1cc(/C=C2\SC(=S)N(Cc3ccco3)C2=O)c(C)n1-c1cccnc1	-15%	19	0.28µM*
Clc1ccc2c(NC3CCC(N4CCCCC4)CC3)ccnc2c1 (configuration not stated)	-10%	x	-5%[13.5 µM]
COCCn1nnnc1C(c1cc2ccc(OC)cc2[nH]c1=O)N1CCN(C2CCCCC2)CC1 (configuration not stated)	u	37	u
CC(C)C(=O)n1nc(-c2cccnc2)nc1NCc1ccc(F)cc1	x	x	-1%
COc1ccc(CCNC(=O)[C@@H](NC(=O)c2ccccc2F)C(C)C)cc1OC	x	x	9%
CCOc1ccc(NC(=O)C2CC=CCC2C(=O)O)cc1 (configuration not stated)	-14%	-15	-1%
CC(=O)N[C@H](C(=O)O)C(C)(C)SN=O	5%	x	2%
CCCCC/C=C\C/C=C\C/C=C\C/C=C\CCCCCC(=O)NCC(=O)O	-19%	x	-3%
CCC1CCCCN1C(=O)c1cc(-c2ccc(Cl)c(Cl)c2)on1 (configuration not stated)	4.5µM*	-20	-1%
C=CCSc1nnc(NC(=O)CSc2nc(CCC)cc(=O)[nH]2)s1	20µM*	-23	-1%
COC(=O)c1c(NC(=O)CSc2nc(-c3ccco3)cc(C(F)(F)F)n2)sc2c1CCCC2	-10%	-24	u
O[C@H]1[C@H]2c3cc4c(cc3CN3CCC(=C[C@@H]1O)[C@H]23)OCO4	x	x	-2%
CCOC(=O)C1=C(CC)OC(N)=C(C#N)C1c1cccs1 (configuration not stated)	-17%	-7	u
Cc1ccc(S(=O)(=O)NC(C)(C)CSc2nnc(Nc3ccccc3)s2)cc1	-10%	u	20µM*
COc1ccc(Cl)cc1NC(=O)CCc1nc(-c2ccccc2F)no1	x	x	4%
Cc1noc(/C=C/N(C)C)c1S(=O)(=O)N1CCc2ccccc21	-30%	-28	5.6µM*
O=c1c(-c2ccc3c(c2)OCCO3)coc2cc(O)cc(O)c12	28µM*	-29	16µM*
SMILES	HPGD block	PNC inhibitor	ALDH1A1 block
COc1ccc(C2CC(=O)C3=C(C2)Nc2ncnn2C3c2ccccc2C)cc1 (configuration not stated)	-6%	35	u
N#CCc1c(C#N)c(N)nc(N2CCN(C=O)CC2)c1C#N	x	x	7.1µM*
CCN(CC(=O)Nc1ccc(N2CCOCC2)cc1)Cc1nc2ccccc2c(=O)[nH]1	-25%	19	22µM*
COc1cc(C=O)ccc1OCCCOc1ccccc1C(=O)O	-10%	53	-2%
O=c1[nH]ncc(N2CCCCCC2)c1Cl	x	x	10µM*
Cc1ccc(NC(=S)NCc2ccc3[nH]c4c(c3c2)CCCC4)cc1	-36%	15	18µM*
N#C/C(=C\c1ccco1)C(=O)Nn1cnnc1	x	x	-1%
Cc1ccc(C(=O)OCC(=O)c2c[nH]c3ccccc23)cc1NC(=O)c1ccco1	x	x	-1%
O=C(O)CSc1cc(C(=O)c2ccccc2O)cn2c(=O)c3c(-c4ccccc4)csc3nc12	x	x	3.5µM*
Cc1ccc(-c2cn(-c3ccccc3)c(SCC(=O)NC3CCS(=O)(=O)C3)n2)cc1C (configuration not stated)	-11%	-83*	14µM*
O=C(CSc1nnnn1C1CCCCC1)N1CCCC1	x	-30	u
CC(C)OC(=O)c1ccc(N)cc1	x	x	0%
Cn1cnnc1SCC(=O)N1N=C2/C(=C/c3ccco3)CCCC2C1c1ccco1 (configuration not stated)	u	u	16µM*
CCC(C)NC(=O)c1ccc(-n2c(=S)[nH]c3ccccc3c2=O)cc1 (configuration not stated)	x	x	-5%
O=C(Oc1ccc(C(=S)N2CCC(O)CC2)cc1)c1ccc(Cl)cc1	x	x	-5%
C=C1CSc2nc(=O)c3c4c(sc3n21)CCC4	14µM*	7	6%
CC(=O)OC1CC(OC(C)=O)[C@]2(C)C(CC(OC(C)=O)[C@@]3(C)C4=CC(=O)OC(c5ccoc5)[C@]4(C)CCC32)C1(C)C (some centres not stated)	18%	x	-6%
CCC1=C2CC[C@H]3C(=O)NC(=O)[C@H]3[C@H]2[C@@]2(C)C(=NCCOC)OC(=O)N2C1=O	-1%	x	-4%
CN(C)c1ccc(C=Nc2ccc(N(C)C)cc2)cc1	-27%	41	2.2µM*
CS(=O)(=O)Nc1ccc(C2=NN(C(=O)c3ccco3)C(c3cccc(F)c3)C2)cc1 (configuration not stated)	x	x	14µM*
CCOC(=O)C1=C(NC#N)OC(C)=C(C)C1c1ccc(O)cc1 (configuration not stated)	-29%	u	22µM*
COc1ccc(CNC(=O)C2CC(=O)N(c3ccc(OCC(=O)N4CCCCC4)cc3)C2)cc1 (configuration not stated)	14µM*	-2	u
Cc1cc(O)c(C=Nc2cccc(Cl)c2)c(=O)o1	-8%	-1	-4%
CC(NC(=O)c1ccc(F)cc1)C(=O)NC1=NCCS1 (configuration not stated)	x	x	8%
CN(C)CC(C)(C)CNC(=O)c1ccc(Cc2nc3ccccc3[nH]2)cc1	-5%	x	13%
SMILES	HPGD block	PNC inhibitor	ALDH1A1 block
COc1ccccc1CN(CC(=O)NCc1ccco1)C(=O)CNS(=O)(=O)c1ccc(C)cc1	3%	-15	22µM*
CN(C)C(CNC(=O)CNC(=O)c1ccc(Br)cc1)c1ccccc1 (configuration not stated)	x	x	0%
O=C(NCc1ccccn1)c1ccc(Cn2cc(Br)cn2)o1	-15%	17	-9%
CC(C)CN1CCCC2(CCN(C(=O)c3cccn3C)CC2)C1	-7%	x	5%
Cc1cc(C)c(NC(=S)NC(=O)c2ccc(-c3ccccc3)cc2)c(C)c1	-8%	24	10µM*
COc1ccc(CCNC(=O)c2cccs2)cc1OC	x	x	10%
Cn1cnc([N+](=O)[O-])c1Sc1nnc(-c2cccnc2)n1C	0%	x	-7%[13.5 µM]
Oc1c(CN2CCc3ccccc3C2)cc(Cl)c2cccnc12	-14%	u	1%
COc1cc2c(cc1OC)-c1cc(=Nc3c(C)cc(C)cc3C)n(C)c(=O)n1CC2	0%	x	-2%
Cn1c(=O)c2c(ncn2CC(=O)Nc2nnc(Cc3ccccc3)s2)n(C)c1=O	-16%	u	-2%
O=C(CCS(=O)(=O)c1cccc2nsnc12)NCc1ccccc1	-6%	-26	u
COc1ccc(C(=O)NNC(=O)c2ccccc2[N+](=O)[O-])cc1Br	-6%	3	-6%
COCCCNc1nc2nonc2nc1N(C)CC1CCCN1C (configuration not stated)	x	x	1%
CN(C)c1ccc(N=Cc2ccco2)cc1	-29%	-22	5µM*
O=C(/C=C/c1ccc[nH]1)c1ccc(F)cc1	x	x	-18%
COc1ccc(/C=N/NC(N)=S)cc1OC(=O)c1ccccc1	25µM*	-11	-8%
Cc1cc2cc(CNC(=O)c3ccc(S(=O)(=O)N4CCCC4)cc3)ccc2n1C	-6%	u	20µM*
CC(=O)N[C@@H](CSC(=O)[C@]1([C@@H](O)C(C)C)NC(=O)[C@H](C)[C@@H]1O)C(=O)O	-7%	x	11%[13.5 µM]
